Data published in PubChem BioAssay AID977607 (Broad Institute, 2014).
Hit rate of the full screen: of about 1,500 compounds, about 460 (31%) were called active. Not shown: some 1% with an inconclusive outcome.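 Rule for the calls: active = curve reaches 40% activation over neutral controls at an AC40 no higher than the top valid tested concentration; inconclusive = no clear call, values can overlap the other calls; inactive = signal moving opposite to the expected increase, and the rest.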 Only a sample is shown. Potency and affinity values are given separately.

Assay: GLuc-reported insulin release enhancers, glucose-stimulated beta cells – cell-based, INS-1E, Gaussia luciferase, luminescence, cherry-pick, set 2, dose response (AID 977607);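 note: 0% = median of the plate neutral control wells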
Details: INS-1E GLuc insulin secretion reporter, 2-3 h, stronger effect = higher value; at 35 µM, 100% = signal doubled over neutral wells unless noted

Max activation, inactive:
COc1ccc(CC(=O)c2ccc(OC)c(OC)c2)cc1 18.3% [at 0.0016 µM, 100% = signal doubled over neutral wells]
COc1cc2ccc(C(C)=O)cc2cc1OC 29.7% [at 0.0016 µM, 100% = signal doubled over neutral wells]
COc1ccc(C(C)=O)cc1CSCc1cc(C(C)=O)ccc1OC 10.8%
CC(C)c1ccc2oc(=O)cc(CN3CCCCC3)c2c1 -12.8%
Cc1cc2oc(=O)cc(CN3CCOCC3)c2c(C)c1Cl -12.4% [at 0.0016 µM, 100% = signal doubled over neutral wells]
COc1ccc(-c2cc(C(F)(F)F)n3nc(C(=O)O)cc3n2)cc1OC 13.4%
Cc1ccccc1Cc1c(C)nc2c(C(=O)NCc3ccco3)cnn2c1C -44.9%
C[C@H]1[C@@H](c2ccccc2)Oc2c(Cl)cccc2S(=O)(=O)N1C -29.7% [at 11 µM, 100% = signal doubled over neutral wells]
CCN1CCN(c2nnc(-c3ccccc3)c3ccccc23)CC1 13.4% [at 0.135 µM, 100% = signal doubled over neutral wells]
COC(=O)Cn1cc(C#N)c2ccccc21 43% [at 0.42 µM, 100% = signal doubled over neutral wells]
CN(C)C(=O)c1ccc(-c2ccc([C@@H]3[C@@H](CO)N4C(=O)CN(C(=O)C5CC5)C[C@@H]34)cc2)cc1 31.8% [at 0.046 µM, 100% = signal doubled over neutral wells]
C/C=C1\COC(C(=O)NCc2ccccc2)(C(F)(F)F)C=C1C=C(C)C (centres undefined) -29.1%
CN(c1ccc(F)cc1)S(=O)(=O)c1ccc(Cl)c(C(=O)NCC2CCCO2)c1 (centres undefined) -19.1%
CN(C(=O)[C@H]1O[C@@H](n2cnc(C(N)=O)n2)[C@H](O)[C@@H]1O)c1ccccc1 -24.3% [at 1.2 µM, 100% = signal doubled over neutral wells]
CN1CCSc2ccc(C(=O)Nc3cccc(F)c3)cc21 -34.2%
Cc1nc2c(c(N3CCOCC3)n1)OCC(=O)N2 52.8%
COc1cc(C2N(C)CCC3(OCCO3)C2(C)C)cc(OC)c1OC (centres undefined) -12.6% [at 0.0016 µM, 100% = signal doubled over neutral wells]
CCSc1nnc2ccc(-c3cccs3)nn12 23.8%
COc1ccc(-c2nnc3sc(-c4ccco4)nn23)cc1OC -14.1% [at 0.046 µM, 100% = signal doubled over neutral wells]
